From PubChem BioAssay (NCI) come the findings set out here.

The nature of this assay: NCI Yeast Anticancer Drug Screen. Data for the wt2 strain (AID 169).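 Note: 0% = growth of vehicle-treated yeast cultures.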 Particulars: S. cerevisiae wt2 strain growth inhibition, stronger effect = higher value. Here is the method: Growth inhibition of yeast strains with defined genetic alterations is measured as a screen for potential anti-cancer activity. Selected strains with alterations in DNA damage repair or cell cycle control were exposed to compounds and growth inhibition was measured relative to vehicle treated controls. The strain used in this assay is wt2

The panel holds about 79,000 compounds, 15% with a hit somewhere; the sample as a whole holds those more often. Values without a mark were called inactive. Active and inactive are the calls of the source. Cut-off read from the data, not from the text of the source: active = growth inhibition above about 70%; inactive = the rest.

On to `Cc1ccc(-c2ccc(Nc3c4ccccc4nc4ccccc34)cc2)cn1`, for which the growth inhibition is -14% (at 1.2 µM); 2% (at 3.7 µM); 22% (at 11.0 µM); 92% (active) (at 33.0 µM); 39% (at 100.0 µM).

Turning to `O=c1ssc2ncccc12`, the growth inhibition is -6% (at 1.2 µM); -4% (at 3.7 µM); 15% (at 11.0 µM); 57% (at 33.0 µM); 98% (active) (at 100.0 µM).

As for `COc1ccc(/C(C)=N/OC(=O)c2c(-c3ccccc3Cl)noc2C)cc1CN1CCOCC1`, the growth inhibition is, setting by setting: (at 1.2 µM) -18%; (at 3.7 µM) -27%; (at 11.0 µM) -21%; (at 33.0 µM) -7%; (at 100.0 µM) 65%.

With `CCCCCCCCCCCC(=O)N(C)C`, the growth inhibition by setting is: (at 1.2 µM) -6%; (at 3.7 µM) -11%; (at 11.0 µM) -11%; (at 33.0 µM) 29%; (at 100.0 µM) 99% (active).

As to `N#Cc1ccc(C2NN=CC23C(=O)c2ccccc2OC3c2ccccc2)cc1` (stereo not given), the growth inhibition reads like this: (at 1.2 µM) 0%; (at 3.7 µM) 0%; (at 11.0 µM) 2%; (at 33.0 µM) 1%; (at 100.0 µM) 3%.

On to `CCN(CC)[P+](c1ccccc1O)(N(CC)CC)N(CC)CC`, for which the growth inhibition was -25% (at 1.2 µM); -13% (at 3.7 µM); -19% (at 11.0 µM); 7% (at 33.0 µM); 77% (active) (at 100.0 µM).

In the case of `FC(F)(F)c1cc(NC(=S)N2c3ccccc3-n3cccc3C2c2cccnc2)cc(C(F)(F)F)c1` (stereo not given), the growth inhibition was -2% (at 1.2 µM); -3% (at 3.7 µM); -2% (at 11.0 µM); -1% (at 33.0 µM); 2% (at 100.0 µM).

Regarding `S=C(S)NN1CCOCC1`, the growth inhibition by setting is: (at 1.2 µM) 64%; (at 3.7 µM) 31%; (at 11.0 µM) 26%; (at 33.0 µM) 34%; (at 100.0 µM) 31%.
